Assay results: PubChem BioAssay (NCI)
The panel holds about 83,000 compounds, 20% with a hit somewhere; the sample as a whole holds those more often.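 Plates (96-well) were seeded with cells, treated with compound at one concentration, and incubated for 48 hours before percent growth was determined.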 Values without a mark were called inactive. Active and inactive are the calls of the source. Rule for the calls: active = growth percent below 10; inactive = the rest.

System: COLO 205 colon
Assay: NCI-60 one-dose screen, 48 h (100 = growth as untreated, 0 = no growth, -100 = all killed)
Settings: 10 µM unless noted

First: Cc1cccc(-c2nc(Nc3ccc4ncsc4c3)c3ccccc3n2)n1
Second: O=C(/C=C/c1ccccc1)c1ccc(Nc2nc(Nc3ccc(F)cc3)nc(Nc3ccc(Cl)cc3)n2)cc1
The growth of the first is lower: 12.8% for the first, 70.6% for the second.

Going from `CCN1C(=O)N(CC)C2C1NC(=S)N2/N=C/c1ccc(OC)cc1` (stereo not given) to `CCN1C(=O)N(CC)C2Nn3c(s/c(=C\c4ccccc4Br)c3=O)=NC21` (stereo not given), the growth falls from 41.7% to 14.4%.

First: Nc1[nH]c(=S)nc2oc(-c3ccccc3)c(-c3ccccc3)c12
Second: c1ccc2c(c1)CCCc1nnc3nc4ccccc4n3c1-2
The growth of the first is higher: 121% for the first, 12% for the second.

First: Nc1[nH]n2cc(-c3ccc(F)cc3)nc2c1N=Nc1ccc(S(N)(=O)=O)cc1
Second: O=S(=O)(NCCNc1nccc(-c2c(-c3ccc(F)c(O)c3)nc3sccn23)n1)c1ccc(F)cc1
The growth of the first is higher: 95.1% for the first, 26.2% for the second.

First: COc1ccc2c(c1)/C(=N/c1n[nH]c(=S)s1)C(=O)N2
Second: Cc1ccc(C=C2C(=O)NC(=O)NC2=O)cc1
The growth of the first is higher: 118% for the first, 98.3% for the second.

First: Cc1ccc(-c2nc(SCc3nc4cc(Cl)c(Cl)cc4[nH]3)[nH]c(=O)c2C#N)cc1
Second: N#C/C(=C\c1ccc([N+](=O)[O-])cc1)n1nnc2cc(F)c(F)cc21
The growth of the first is higher: 107% for the first, 19.9% for the second.

First: COc1ccc2c(c1)c(/C(O)=C1\COC(=O)C1=O)cn2Cc1ccc(F)cc1
Second: Fc1ccc(Cn2cc(CSc3nc4ccccc4o3)nn2)cc1
The growth of the first is lower: 108% for the first, 114% for the second.

Compared with `O=C1/C(=C2\SC(=S)N(C3CC3)C2=O)SC(=S)N1C1CC1`, `Cc1cccc(N2CCC(=O)NC2=S)c1` is higher in growth: 117% for the first, 119% for the second.

Going from `C#CC#CC#CC#CC#CC#CC#CC#CCC1OC[C@H](COC(=O)O[C@@H](C(=O)O[C@H]2C[C@@]3(O)[C@@H](OC(=O)c4ccccc4)[C@@H]4[C@]5(OC(C)=O)CO[C@@H]5C[C@H](O)[C@@]4(C)C(=O)[C@H](OC(C)=O)C(=C2C)C3(C)C)[C@@H](NC(=O)c2ccccc2)c2ccccc2)O1` (stereo not given in full) to `CCOC(=O)c1c(C)nc2c(c1N)/C(=C/c1ccc(OC)cc1)C(=O)N2Cc1ccccc1`, the growth rises from 23% to 73.7%.

Going from `Cc1nnc(-c2ccc3c(c2)nc(/C=C/c2ccccc2)n3C2CCCCC2)o1` to `Nc1nc(N)c2c(n1)NC(c1ccc(Cl)cc1)C1CCc3ccccc3C1=N2` (stereo not given), the growth falls from 79.7% to 51.6%.

Going from `CC(C)(C)c1cc(Cl)c(O)c(CNCCO)c1` to `CCN(CC)c1ccc(/C=N/NC(=O)Cc2ccc(Nc3ccnc(C(F)(F)F)c3)cc2)c(O)c1`, the growth falls from 112% to 64.9%.

First: Cc1ccc(C(=O)c2ccc(CC(=O)NN3C(=O)c4ccccc4C3=O)n2C)cc1
Second: CNC(=O)c1cc(Oc2cccc3nc(NC(=O)Nc4cc(C(F)(F)F)ccc4Cl)ccc23)ccn1
The growth of the first is higher: 105% for the first, 67.5% for the second.

First: N#C/C(=C\c1ccc(-c2cccc(C(F)(F)F)c2)o1)c1ccccc1
Second: O=C(Cc1ccc(/C=C/C(=O)c2ncc[nH]2)cc1)Nc1cc(C(F)(F)F)cc(C(F)(F)F)c1
The growth of the first is lower: 101% for the first, 102% for the second.

First: CC/C=C\CCC/C=C1/C(=O)C=C[C@@H]1C/C=C\CCCC(=O)OC
Second: O=C(Nc1ccc(Br)cc1)C1=NCCCCN1
The growth of the first is lower: 49.7% for the first, 110% for the second.

Compared with `COc1cccc(CCNc2ncnc3c2ncn3Cc2nnc3c4ccccc4c(Cl)nn23)c1`, `S=C(c1ccc2c(c1)OCO2)N1CCN(c2cccc(Cl)c2)CC1` is lower in growth: 90.9% for the first, 25.4% for the second.

For `COc1ccc(-c2cc(-c3ccccc3)nc(N3CCN(CCNc4ccnc5cc(Cl)ccc45)CC3)n2)cc1`, the growth was -69.1% (active).
For `N#Cc1cccc(C2C3=C(COC3=O)N(CCO)c3cc4c(cc32)OCO4)c1` (stereo not given), the growth was 8.4% (active).
For `N=C(N)c1ccc(-c2ccc(-c3cc(Cl)cc(Cl)c3)s2)nc1`, the growth was -38.4% (active).
`CNC(C)[C@H]1CCC2C3CC=C4C(=O)[C@@H](NC(=O)C=C(C)C)CC[C@]4(C)C3CC[C@@]21C` (stereo not given in full) was tested, and the growth was -82.4% (active).
For `Nc1nc2c(c3ncccc13)C(c1cccc(Cl)c1)Cc1ncccc1-2` (stereo not given), the growth was -21.5% (active).
`COc1ccc(C(=O)N2c3ccccc3Sc3ccccc32)c(C(F)(F)F)c1` was tested, and the growth was -13.9% (active).
`C=C1C(=O)O[C@H]2[C@H]1CC/C(Cn1cc(CCC)nn1)=C\CC[C@@]1(C)O[C@@H]21` was tested, and the growth was -72.1% (active).
With `N#Cc1cccc(C2C3=C(COC3=O)N(CCO)c3cc4c(cc32)CCC4)c1` (stereo not given) the growth was -26.1% (active).
`CN(C)c1ccc(/C=C(\C#N)c2cc3ccccc3[nH]2)cc1` was tested, and the growth was 4% (active).
With `CN1CCN(CCOc2ccc(-c3cnc4c(-c5ccc(F)cc5)cnn4c3)cc2)CC1` the growth was -51.7% (active).
